Experimental data taken from PubChem BioAssay.
Active and inactive are the calls of the source.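 The calls were made as follows, unless noted: active = visual image review flags a hit and inhibition of aggregation exceeds 20%; inconclusive = visual hit but inhibition at or below 20%; inactive = no hit on visual image review.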

Assays:
[1] = inhibitors of TNFa-induced NFkB p65 translocation, primary screen, imaging, HUVEC, MLSMR starter and 10KST1 sets (AID 438;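 active = inhibition above 20% together with a positive visual image hit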;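 also: compound added about 3h40 before a 20 min TNFalpha stimulation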;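 as to inhibition: signal is the nuclear over cytoplasmic p65 intensity ratio per well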); conditions: HUVEC TNFa-induced p65 nuclear translocation; cell count: measured here: nuclei count (cytotoxicity indicator), at 2.08 µM; inhibition: at 2 µM, stronger effect = higher value, 0% TNFa-plus-vehicle, 100% no-TNFa wells
[2] = inhibitors of mutant huntingtin aggregation, primary screen, imaging, exon1htt(103Q)mCFP cells, high-content imaging (AID 483); conditions: exon1htt(103Q)mCFP cell line, aggregate imaging, at 2 µM; inhibition of aggregation: stronger effect = higher value; nuclei count: measured here: cell count, toxicity;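 also: compound exposure lasted 3 days before fixation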;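 as to nuclei count: percent of the per-plate median nuclei count of sample wells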
[3] = inhibitors of E-selectin induction by TNFa, primary screen, imaging, HUVEC, immunofluorescence, MLSMR starter and 10KST1 sets (AID 487;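 active = visually confirmed hit in the image check and inhibition above 20%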;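 as to inhibition: signal is fraction of cell area covered by stained E-selectin grains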;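 as to nuclei count: 100% = median nuclei count of all wells on the same plate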); conditions: HUVEC TNFalpha-induced E-selectin immunofluorescence imaging, at 2 µM; inhibition: stronger effect = higher value; nuclei count: measured here: cell number, toxicity
[4] = molecular target: Voltage-gated potassium channel subunit beta-2 (Rattus norvegicus) (UniProt P62483); assay: KvBeta enzyme negative modulators, primary screen, biochemical, NADPH fluorescence (AID 622;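 active = fluorescence slope higher than the sample average by over 3 SD, cut at about -0.22 in these data, passing the limit was not always enough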;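 also: slope of raw intensity against log time taken from 70 to 1610 s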); conditions: recombinant KvBeta, 4-cyanobenzaldehyde reduction, at 10 µM, stronger effect = higher value
[5] = molecular target: Voltage-gated potassium channel subunit beta-2 (Rattus norvegicus) (UniProt P62483); assay: KvBeta positive modulators, primary screen, biochemical, NADPH fluorescence (AID 623;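 active = NADPH fluorescence slope more negative than the mean of all samples by about 3 SD, 99.7% confidence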;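 also: fluorescence intensity change per second fitted from 20 to 320 s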); conditions: Recombinant KvBeta, NADPH fluorescence decrease slope, 10 min; at 10 µM; stronger effect = lower value
[6] = molecular target: Alpha-2C adrenergic receptor (Homo sapiens) (UniProt P18825); assay: modulators of alpha2C/GIRK thallium flux, primary screen, cell-based, HEK293 alpha2C/GIRK1/2 (AID 624;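 active = fluorescence slope after compound addition differing from the mean of all screened samples at 99.7% confidence, in either direction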;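 also: slope of fluorescence ratio to pre-addition baseline per second over 15 to 24 s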); conditions: thallium flux BTC fluorescence, at 10 µM, actives lie on both sides
[7] = inhibitors of Sendai virus-induced IRF3 signaling, primary screen, TLR/RLR signaling modifier project, cell-based, Sendai virus stimulus, luciferase, 10K MLSCN set (AID 602276;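 active = inhibition at or above 50% at 10 µM; inactive = inhibition below 50%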;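 also: firefly luciferase from ISG56 promoter only with Renilla not read in this screen; 0% = Sendai virus plus DMSO and 100% = medium plus DMSO without virus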); conditions: HEK293 RL24 IRF3 luciferase reporter, at 10 µM, stronger effect = higher value
[8] = inhibitors of poly I:C-induced TLR3 signaling, primary screen, cell-based, poly I:C stimulus, luciferase, 10K MLSCN set (AID 602277;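 active = inhibition of the reporter signal at or above 50%; inactive = inhibition below 50%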); conditions: HEK293-TLR3 RL24 IRF3 luciferase reporter, at 10 µM, stronger effect = higher value

Sequence of Alpha-2C adrenergic receptor (Homo sapiens) (P18825 whole entry, looked up): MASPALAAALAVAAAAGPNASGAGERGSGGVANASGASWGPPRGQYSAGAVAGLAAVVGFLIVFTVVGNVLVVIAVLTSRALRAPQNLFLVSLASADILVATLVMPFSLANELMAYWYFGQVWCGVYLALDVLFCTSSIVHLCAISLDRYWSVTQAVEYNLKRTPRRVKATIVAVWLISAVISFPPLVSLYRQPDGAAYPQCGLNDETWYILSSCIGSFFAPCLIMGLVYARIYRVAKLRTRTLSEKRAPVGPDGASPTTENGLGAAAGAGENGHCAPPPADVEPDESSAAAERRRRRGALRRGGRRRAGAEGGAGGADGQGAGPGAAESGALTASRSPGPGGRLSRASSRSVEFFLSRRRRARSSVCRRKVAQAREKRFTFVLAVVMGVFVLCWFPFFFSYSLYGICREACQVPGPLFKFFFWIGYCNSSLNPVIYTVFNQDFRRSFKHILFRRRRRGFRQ
Sequence of Voltage-gated potassium channel subunit beta-2 (Rattus norvegicus) (P62483 whole entry, looked up): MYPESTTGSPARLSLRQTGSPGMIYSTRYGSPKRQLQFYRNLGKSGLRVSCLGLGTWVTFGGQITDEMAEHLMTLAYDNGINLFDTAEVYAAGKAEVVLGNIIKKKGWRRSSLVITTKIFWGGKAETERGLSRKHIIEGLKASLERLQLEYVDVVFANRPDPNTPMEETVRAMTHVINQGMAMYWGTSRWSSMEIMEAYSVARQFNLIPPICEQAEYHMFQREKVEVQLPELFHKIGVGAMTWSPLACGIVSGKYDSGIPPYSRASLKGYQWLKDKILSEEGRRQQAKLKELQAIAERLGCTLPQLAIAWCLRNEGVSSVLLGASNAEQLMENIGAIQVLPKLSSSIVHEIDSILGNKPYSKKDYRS

SMILES | cell count [1] | inhibition [1] | inhibition of aggregation [2] | nuclei count [2] | inhibition [3] | nuclei count [3] | fluorescence slope [4] | NADPH fluorescence slope [5] | slope [6] | inhibition [7] | inhibition [8]
O=C(CN1C(=O)COCC1=O)N1CCOCC1 | 377 | -7% (inactive) | 11.7% (inactive) | 108% | -35.1% (inactive) | 112% | -0.422 (inactive) | -0.00011 (inactive) | 0.00596 (inactive) | 9.66% (inactive) | 23.7% (inactive)
CCOC(=O)N1CCC(NC(=O)CCC(=O)N2CC(C)Oc3ccc(Cl)cc32)CC1 (stereo not drawn) | 326 | 12.5% (inactive) | -2.6% (inactive) | 81.9% | 13.6% (inactive) | 89% | -0.369 (inactive) | -5e-05 (inactive) | 0.00486 (inactive) | 7.09% (inactive) | 6.64% (inactive)
O=C1CCCc2c1nn(-c1ccccc1)[n+]2[O-] | 563 | 7.1% (inactive) | -12.3% (inactive) | 107% | -32.5% (inactive) | 108% | -0.426 (inactive) | -2.2e-05 (inactive) | 0.00571 (inactive) | 2.04% (inactive) | 5.41% (inactive)
Cn1c(=O)[nH]c(=O)c2c1nc(N1CCc3ccccc3C1)n2CCSc1nc2ccccc2s1 | 404 | 4.7% (inactive) | 4.4% (inactive) | 105% | -34.8% (inactive) | 118% | -0.502 (inactive) | -4.2e-05 (inactive) | 0.00385 (inactive) | 19.3% (inactive) | 23% (inactive)
CCOCCn1c(CN2CCN(c3cccc(Cl)c3)CC2)nc2c1c(=O)n(C)c(=O)n2C | 743 | -15.7% (inactive) | -5.1% (inactive) | 104% | -20% (inactive) | 103% | -0.592 (inactive) | -4.2e-05 (inactive) | 0.00703 (inactive) | 1.6% (inactive) | 22.6% (inactive)
Cc1cccc(C)c1NC(=O)c1cc(S(=O)(=O)N2CCOCC2)ccc1F | 341 | 10.3% (inactive) | -3.7% (inactive) | 56.5% | -213% (inactive) | 80.9% | -0.302 (inactive) | -1e-05 (inactive) | 0.00325 (inactive) | 11.2% (inactive) | 26.3% (inactive)
CCOc1ccc2cc(C#N)c(SCC(=O)N3CCC(C)CC3)nc2c1 | 447 | 0.5% (inactive) | 6% (inactive) | 107% | -92.8% (inactive) | 138% | -0.242 (inactive) | 2.6e-06 (inactive) | 0.00566 (inactive) | 18.2% (inactive) | 7.14% (inactive)
CCN(CC)C(=O)Cn1ncc2c1-c1ccccc1OC2 | 597 | 0.5% (inactive) | -64.7% (inactive) | 102% | -54.6% (inactive) | 123% | -0.588 (inactive) | -4.7e-05 (inactive) | 0.00665 (inactive) | 7.79% (inactive) | 16.3% (inactive)
COc1ccc(-c2c(=O)n(OCc3ccccn3)c3ccccc3[n+]2[O-])cc1OC | 398 | 3.3% (inactive) | -10.4% (inactive) | 104% | -22.9% (inactive) | 110% | -0.385 (inactive) | -3.7e-09 (inactive) | 0.00593 (inactive) | -2.61% (inactive) | -16.8% (inactive)
CCN(CC)C(=O)COc1ccc2oc(C)c(C(=O)OC(C)C)c2c1 | 455 | 12.5% (inactive) | -21.2% (inactive) | 108% | -25.5% (inactive) | 126% | -0.42 (inactive) | 3.2e-05 (inactive) | 0.00275 (inactive) | 2.59% (inactive) | 17.4% (inactive)
CCOc1cc(NC(=O)c2ccco2)c(OCC)cc1NC(=O)COc1ccccc1C | 388 | 0% (inactive) | -11.9% (inactive) | 107% | -74.7% (inactive) | 129% | -0.00358 (active) | 3.9e-06 (inactive) | 0.00663 (inactive) | -1.87% (inactive) | -75.9% (inactive)
Cc1c(N=C2SCC(=O)N2c2c(C)n(C)n(-c3ccccc3)c2=O)c(=O)n(-c2ccccc2)n1C | 592 | 4.1% (inactive) | -7.8% (inactive) | 113% | -66.8% (inactive) | 116% | -0.482 (inactive) | -3e-05 (inactive) | 0.00551 (inactive) | 2.44% (inactive) | 13.3% (inactive)
CCc1cc2c(=O)c(-c3nc4ccccc4[nH]3)coc2c(CN2CCC(C)CC2)c1O | 708 | -7.9% (inactive) | 11.5% (inactive) | 102% | 15.3% (inactive) | 107% | -0.552 (inactive) | -3.1e-05 (inactive) | 0.00554 (inactive) | 7.38% (inactive) | 5.36% (inactive)
Cc1ccnc(NC(=O)C2CCCN(S(=O)(=O)c3cnc[nH]3)C2)c1 (stereo not drawn) | 526 | -2.4% (inactive) | 39.4% (active) | 84.3% | -81.7% (inactive) | 110% | -0.564 (inactive) | -2.6e-05 (inactive) | 0.00685 (inactive) | -13.6% (inactive) | 7.28% (inactive)
Fc1cccc2sc(Nc3nnc(-c4ccco4)o3)nc12 | 404 | -3.6% (inactive) | 2.5% (inactive) | 109% | -0.9% (inactive) | 94.5% | -0.501 (inactive) | -4.9e-05 (inactive) | 0.0148 (active) | -39.7% (inactive) | -83% (inactive)
COc1ccc2c(=O)c3c(=O)n(Cc4ccco4)c(-c4cc(OC)c(OC)c(OC)c4)nc3oc2c1 | 483 | -9.2% (inactive) | -28.3% (inactive) | 96.6% | -11.9% (inactive) | 121% | -0.525 (inactive) | 5.6e-06 (inactive) | 0.00457 (inactive) | 3.4% (inactive) | -1.04% (inactive)
CC(Oc1ccccc1)C(=O)Nc1ccc(S(=O)(=O)NCC2CCCO2)cc1 (stereo not drawn) | 377 | 5% (inactive) | 17.7% (inactive) | 81.9% | -84.8% (inactive) | 99.2% | -0.411 (inactive) | 1.4e-05 (inactive) | 0.00888 (inactive) | 20.7% (inactive) | 98.9% (active)
CCOC(=O)Cn1ncc(-c2ccccc2)c1N | 582 | -0.5% (inactive) | -6.8% (inactive) | 67.2% | -51.5% (inactive) | 96.2% | -0.48 (inactive) | 2.4e-05 (inactive) | 0.0046 (inactive) | -14.7% (inactive) | -27.5% (inactive)
CCOC(=O)C1=C(C)NC(=O)NC1c1ccc(Br)s1 (stereo not drawn) | 516 | 1.2% (inactive) | 5.5% (inactive) | 105% | 28.9% (inactive) | 104% | -0.502 (inactive) | -6.2e-05 (inactive) | 0.00543 (inactive) | 11.8% (inactive) | 12.6% (inactive)
C=CCn1c(COc2cccc(C)c2)nnc1SCC(=O)NC(=O)NCc1ccco1 | 365 | -10.6% (inactive) | 23.8% (inactive) | 86.7% | 6.1% (inactive) | 113% | -0.405 (inactive) | 3.1e-05 (inactive) | 0.00673 (inactive) | 16.1% (inactive) | 30.1% (inactive)
COC(=O)C(C#N)C(=C1C(=O)CC(C)(C)CC1=O)c1ccc(O)cc1 (stereo not drawn) | 315 | 1.2% (inactive) | 12% (inactive) | 92.7% | 15% (inactive) | 109% | -0.319 (inactive) | -2.3e-05 (inactive) | 0.00607 (inactive) | 9.88% (inactive) | 10.9% (inactive)
CCCN(CCC)CCNS(=O)(=O)c1ccc2c(c1)oc(=O)n2C | 346 | -13.8% (inactive) | -2.5% (inactive) | 77.3% | -106% (inactive) | 119% | -0.427 (inactive) | -3.3e-05 (inactive) | 0.00461 (inactive) | 9.38% (inactive) | 10.9% (inactive)
O=C(C1CCCO1)N1CCN(C(c2ccccc2)c2ccccc2)CC1 (stereo not drawn) | 412 | 2.5% (inactive) | 10.8% (inactive) | 97.1% | 32.4% (inactive) | 117% | -0.403 (inactive) | -2.6e-05 (inactive) | 0.00589 (inactive) | 13.8% (inactive) | 27.4% (inactive)
CC1CCN(S(=O)(=O)c2ccc3[nH]c(=O)cc(C(=O)O)c3c2)CC1 | 323 | -20.8% (inactive) | 8.5% (inactive) | 129% | -20% (inactive) | 104% | -0.463 (inactive) | -0.000161 (inactive) | 0.00662 (inactive) | -2.34% (inactive) | 13% (inactive)
O=C1c2ccccc2C(Nc2ccc(F)cc2F)N1CCN1CCOCC1 (stereo not drawn) | 791 | 1.8% (inactive) | 19.4% (inactive) | 101% | -46.2% (inactive) | 124% | -0.416 (inactive) | -3.1e-05 (inactive) | 0.00478 (inactive) | 13.8% (inactive) | 38.8% (inactive)
CN1C(=O)C(O)(CC(=O)c2ccc3c(c2)OCO3)c2ccccc21 (stereo not drawn) | 340 | 6% (inactive) | -7.9% (inactive) | 105% | -11.1% (inactive) | 108% | -0.457 (inactive) | 6.3e-06 (inactive) | 0.00347 (inactive) | 4.81% (inactive) | 32.2% (inactive)
Cc1c(C#N)c(N)c(C(=O)c2ccccc2)n1Cc1ccccc1 | 375 | 0% (inactive) | 15.4% (inactive) | 100% | -38% (inactive) | 117% | -0.512 (inactive) | -1.4e-05 (inactive) | 0.0107 (inactive) | -20.6% (inactive) | 0.155% (inactive)
Cc1cc(C)n2nc(SCC(=O)N(C)c3ccccc3)nc2n1 | 370 | -5.3% (inactive) | -25.2% (inactive) | 115% | -24.2% (inactive) | 103% | -0.462 (inactive) | -4.2e-05 (inactive) | 0.0068 (inactive) | 5.25% (inactive) | 24.1% (inactive)
